Compound activity as filed in PubChem BioAssay.
Hits are enriched below; roughly 1.4% of the tested compounds scored in any of these assays.
AmpC no deterg – qHTS Inhibitors of AmpC Beta-Lactamase (assay without detergent). AmpC nitrocefin hydrolysis, absorbance 480 nm, 0.0001% Triton. 330,000 compounds, 0.52% hits. Potency, µM (highest dose often 57.1 µM), inactives show at the highest dose activity change, negative = inhibition, actives largely listed as inhibitors;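 note: potency is the fitted concentration of half-maximal effect; plate controls were no compound for no effect and no enzyme for full effect; nearly all actives have a fitted effect of over 20% in size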
Target sequence (P00811 whole entry, looked up): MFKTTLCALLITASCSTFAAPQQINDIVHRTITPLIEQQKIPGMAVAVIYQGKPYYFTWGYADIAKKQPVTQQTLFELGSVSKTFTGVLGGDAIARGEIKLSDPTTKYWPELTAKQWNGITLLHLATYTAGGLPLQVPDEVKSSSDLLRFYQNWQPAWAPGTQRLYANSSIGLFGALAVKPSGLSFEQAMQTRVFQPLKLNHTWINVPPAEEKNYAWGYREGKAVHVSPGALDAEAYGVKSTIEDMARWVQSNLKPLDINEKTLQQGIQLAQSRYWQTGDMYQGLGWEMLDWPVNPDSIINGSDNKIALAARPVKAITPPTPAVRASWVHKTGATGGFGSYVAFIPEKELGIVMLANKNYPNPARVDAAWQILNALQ
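20 mM phosphate pH 7.0 + 0.01% (detergent screen) or 0.0001% Triton X-100; 5.3 nM AmpC reagent; cpd preinc 15 min RT; nitrocefin (800 uM stock) to start; A480 q20 s × 4 min; Activity was normalised to no-enzyme and no-compound control wells.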
SARS PLpro yeast-1 – qHTS of Yeast-based Assay for SARS-CoV PLP; S. cerevisiae expressing SARS-CoV PLpro, growth rescue; AID 485353, 2010; 330,000 compounds, 0.19% hits; Potency, µM (series often up to 32.9 µM), for inactives: at the highest dose activity, positive = growth rescue, usual class: activators; calls by dose curve; note: potency is the fitted concentration of half-maximal effect; 0% is about no effect; nearly all actives have a fitted effect of over 55% in size
NS1 inh – qHTS Assay for Inhibitors of Influenza NS1 Protein Function | 270,000 compounds, 0.4% hits | Potency, µM (doses to about 46.1 µM), for inactives: at the highest dose activity, positive = more growth | AID 2326, 2010; calls by dose curve; note: potency is the fitted concentration of half-maximal effect; actives are rising curves; nearly all actives have a fitted effect of over 50% in size
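A cell-based growth assay was used: compounds that relieve NS1-induced slow growth of budding yeast raise OD600. Assay medium was yeast nitrogen base with ammonium sulphate and -URA supplement, pH 6.0, with 2% galactose.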
FBPA Giardia inh – qHTS Assay for Inhibitors of Fructose-1,6-bisphosphate Aldolase from Giardia Lamblia | Potency, µM (highest dose often 59.6 µM), without a hit: top-dose activity, negative = inhibition, actives largely listed as inhibitors | A8B2U2 | 290,000 compounds, 0.71% hits | purified Giardia FBPA | AID 2451, 2010; note: potency is the fitted concentration of half-maximal effect; % is set by controls: 0 for no effect and ±100 for the full control effect; nearly all actives have a fitted effect of over 55% in size
Target sequence (A8B2U2 whole entry, looked up): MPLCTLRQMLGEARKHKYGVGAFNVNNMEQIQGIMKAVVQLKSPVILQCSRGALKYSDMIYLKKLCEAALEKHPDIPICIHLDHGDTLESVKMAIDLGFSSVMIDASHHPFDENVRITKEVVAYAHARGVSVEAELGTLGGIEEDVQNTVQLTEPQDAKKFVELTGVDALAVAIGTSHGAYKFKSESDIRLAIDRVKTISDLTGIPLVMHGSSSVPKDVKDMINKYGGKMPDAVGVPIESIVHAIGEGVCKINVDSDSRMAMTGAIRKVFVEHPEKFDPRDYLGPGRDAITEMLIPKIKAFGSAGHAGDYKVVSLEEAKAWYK
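40 nM FBPA preincubated 10 min at RT with compound (up to 57.5 uM final), then substrate plus GAPDH/TPI/NAD/arsenate coupling and diaphorase/resazurin added. Fluorescence read after 20 min at RT, 525/598 nm.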
AmpC inh detg – qHTS Inhibitors of AmpC Beta-Lactamase (assay with detergent). P00811. AmpC hydrolysis of nitrocefin, absorbance 480 nm, 0.01% Triton. Potency, µM (top dose mostly 114 µM), inactives show top-dose activity change, negative = inhibition, most hits filed as inhibitors. 370,000 compounds, 0.041% hits;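 note: potency is the fitted concentration of half-maximal effect; 0% = no-compound wells and -100% = no-enzyme wells; nearly all actives have a fitted effect of over 25% in size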
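20 mM phosphate pH 7.0 + 0.01% (detergent screen) or 0.0001% Triton X-100; 5.3 nM AmpC reagent; cpd preinc 15 min RT; nitrocefin (800 uM stock) to start; A480 q20 s × 4 min; Activity was normalised to no-enzyme and no-compound control wells.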
SARS PLpro yeast-2 – qHTS of Yeast-based Assay for SARS-CoV PLP: Hit Validation | shares compounds with SARS PLpro yeast-1 | yeast expressing SARS-CoV PLpro, growth phenotype rescue | calls only | 1,000 compounds, 19% hits | AID 652038, 2013; call rule not given here
The depositor's hits bear a star; i = inactive; ? = inconclusive; . = no result shown; + = active, no number; [ ] = another dose, or the depositor's remark. Unless noted, calls come from the whole dose curve; as a rule, active = well fitted curve in the direction sought with a large enough effect; inconclusive = small, poorly fitted or top-dose-only effect, or another doubt; inactive = no such curve, though single readings can be large; an effect the other way counts as inactive or inconclusive.

SMILES	AmpC no deterg	SARS PLpro yeast-1	NS1 inh	FBPA Giardia inh	AmpC inh detg	SARS PLpro yeast-2
CCC(C)c1ccc(NC(=S)NN2CCOCC2)cc1 (stereo not given)	17%	?	4%	-17%	0%	.
COc1cccc(/C=N/Nc2nnc(C)n2N)c1OCc1ccccc1Cl	91%	-46%	-22%	5%	?	.
CCC(=O)Nc1cc(C)c(NC(=O)c2ccco2)cn1	-16%	4%	2%	3%	0%	.
N#Cc1nc(-c2ccc(F)cc2)oc1N1CCCC1	1%	?	7%	0%	1%	i
Cn1ncc2c(NNC(=O)c3ccc(Cl)cc3Cl)ncnc21	-13%	?	-6%	17%	?	i
CO/C1=C\C(C)=C\[C@@H](C)[C@@H](O)[C@@H](C)C/C(C)=C/C=C\[C@H](OC)C([C@@H](C)[C@@H](O)[C@H](C)[C@@]2(O)C[C@@H](O)[C@H](C)C(C(C)C)O2)OC1=O (stereo not given in full)	.	.	.	3%[2.35 µM]	.	.
Cc1cc(C)cc(-n2c(C)cc(C(=S)N3CCOCC3)c2C)c1	61%	14µM*	5%	-9%	-6%	+
O=C(CSc1ccc([N+](=O)[O-])cc1)Nc1ccccc1N1CCOCC1	-28%	-2%	.	.	.	.
O=S(=O)(O/N=C1\CCCc2ccccc21)c1ccccc1	-8%	4%	-1%	0%	4%	.
CC(Oc1ccccc1)C(=O)Nc1nc(-c2ccccn2)cs1 (stereo not given)	-19%	-11%	.	.	-4%	.
COc1ccc(C2=NS(=O)(=O)N(C)C(C(=O)NCc3ccco3)=C2)cc1OC	0%	-3%	19%	-11%	?	.
COc1ccc(S(=O)(=O)Nc2cc(C(=O)NC(C)C)ccc2N2CCOCC2)cc1	11%	7%	-52%	7%	-8%	.
O=C(Nc1ccccn1)c1ccc([N+](=O)[O-])o1	-22%	10µM*	-23%	-8%	-11%	i
COc1cc(CNCc2ccccn2)ccc1OCc1ccc(Cl)cc1	51%	?	-7%	19%	-3%	i
COc1cccc(C(=O)COC(=O)C2CC3CCCC(C2)C3=O)c1 (stereo not given)	-12%	-2%	.	.	?	.
Cc1cc(-n2ccnc2)n2c(nc3ccccc32)c1C#N	-11%	?	5%	-1%	2%	?
NC(=O)c1nsc(C(=O)N(c2cccc(F)c2)C(C(=O)NC2CCCC2)c2ccc(O)cc2)c1N (stereo not given)	-28%	7%	8%	-3%	4%	.
CC1Cc2cc(/C(O)=C3/C(=O)C(=O)N(CCCn4ccnc4)C3c3ccco3)ccc2O1 (stereo not given)	-24%	7%	0%	-9%	?	.
N#CC1=C(N)Oc2c(c(=O)oc3ccccc23)C1c1cccnc1 (stereo not given)	-15%	?	-7%	0%	-17%	i
S=C(NCc1ccco1)Nc1cccc(Cl)c1Cl	-32%	7%	4%	1%	1%	.
Cc1ccccc1C(=O)/C(C#N)=N/Nc1c(C)n(C)n(-c2ccccc2)c1=O	-11%	20µM*	-1%	?	?	i
C=CCNC(=O)C1CC2Cn3c(nc4cc(Cl)c(Cl)cc43)C2N1C (stereo not given)	-4%	?	.	.	-4%	i
COc1ccc(C(=O)N/N=C/c2sc3ccccc3c2O)cc1	-25%	2.8µM*	-25%	-15%	-1%	i
CCn1cc(C(=O)O)c(=O)c2cc(F)c(N3CCN(S(=O)(=O)c4ccc(NC(=O)OC)cc4)CC3)cc21	-4%	?	?	-19%	-6%	i
COc1cnc(-c2ccccn2)nc1Sc1ccccc1Cl	91%	-23%	-112%	-16%	2%	.
SMILES	AmpC no deterg	SARS PLpro yeast-1	NS1 inh	FBPA Giardia inh	AmpC inh detg	SARS PLpro yeast-2
COc1ccc(Cl)cc1NC(=O)COC(=O)/C=C/c1c(C)nn(C2CCS(=O)(=O)C2)c1Cl (stereo not given)	78%	?	8%	-1%	1%	i
O=C(O)CCc1ccc(S(=O)(=O)Nc2ccccc2C(=O)NCCc2ccccc2)cc1	-8%	-6%	11%	-14%	0%	.
COc1ccc(OC)c2c1C(=O)c1ccccc1C2=O	-14%	-25%	-6%	?	1%	.
CCN1C(=O)/C(=C2/C=CC=CN2C)OC1=S	-15%	11µM*	-144%	-3%	?	i
CCc1nc(Cl)c(C#N)c2c1CCCC2	-19%	4µM*	1%	8%	-5%	i
CCN(CC)c1ccc(/C=N/NC(=O)c2c(Cl)cnn2C)c(O)c1	14%	?	-64%	14%	-11%	i
Cc1cccc(NC(=O)COC(=O)CNC(=O)C2CCCCC2)c1	18%	?	2%	0%	0%	i
COc1ccc(-c2nn(CC(=O)NCCc3ccccc3)c(=S)n2C)cc1	-7%	9%	-2%	8%	-3%	.
CCOC(=O)CC(NC(=O)c1ccco1)c1ccc(OC)cc1 (stereo not given)	-3%	?	-10%	0%	-12%	i
O=C(CCn1cnc(-c2ccccc2)c1-c1ccccc1)N/N=C/c1ccccc1O	22%	10µM*	-27%	-24%	-8%	i
O=C(O)c1cccc(Cn2c(Cl)c(/C=N/NC(=O)c3ccccc3O)sc2=O)c1	-37%	-1%	1%	13%	7%	.
CCOC(=O)CSc1nc2ccccc2c(=O)n1C	-13%	?	-14%	-5%	-1%	i
C[C@H](CO)N1C[C@H](C)[C@@H](CN(C)Cc2ccc(-c3ccccc3)cc2)Oc2c(NC(=O)Nc3ccc4c(c3)OCO4)cccc2C1=O	50%	11µM*	.	.	.	i
CCN(C(=O)CSc1cc(C)c2ccccc2n1)c1c(N)n(Cc2ccccc2)c(=O)[nH]c1=O	-7%	-2%	-5%	-4%	-2%	.
COc1ccc2c(c1)c(C(=O)N/N=C/c1ccc(Br)cc1)c(C)n2C	-20%	-6%	-14%	-5%	7%	.
COc1ccc(OC)c(NC(=O)CCc2c[nH]c3ccccc23)c1	-21%	-8%	.	-4%	4%	.
Cc1cc(C(=O)N/N=C/c2cc([N+](=O)[O-])ccc2O)c2ccccc2n1	-58%	3.2µM*	5%	?	-8%	i
NC(=O)c1cccnc1Nc1cccc([N+](=O)[O-])c1	-20%	-2%	-4%	-5%	6%	.
CCNC(=O)c1cccc(NC(=O)CC2SC(N3CCCCC3)=NC2=O)c1 (stereo not given)	-21%	12%	.	.	-17%	.
CC(=O)O[C@@H]1[C@@]2(C)O[C@H]2CC[C@]23O[C@H]2[C@H](OC3=O)C2=C(C)C(=O)O[C@@]21O	-6%	?	11%	3%	-11%	i
COc1ccc(C(NC(C)=O)c2ccc3cccnc3c2O)c(OC)c1 (stereo not given)	0%	2.2µM*	-54%	?	-13%	+
O=C(N/N=C/c1c(O)n(-c2ccccc2Cl)c(=O)c2ccccc12)c1cccnc1	-14%	5.6µM*	.	12%	-3%	i
